Laboratory results reported in PubChem BioAssay AID624296 (National Center for Advancing Translational Sciences (NCATS), 2012).
In all, about 350,000 compounds went through this assay and about 9,900 (2.8%) were called active. A call without a number means that no potency is given here. Roughly 15% stayed inconclusive and do not appear here. Calls come from the whole dose curve; as a rule, active = well fitted activation curve with a large enough effect; inconclusive = small, poorly fitted or top-dose-only effect; inactive = no such curve, though single readings can be large or run the other way. The sample as a whole holds a higher share of actives than the screen did.

Experiment: A quantitative high throughput screen for small molecules that induce DNA re-replication in MCF 10a normal breast cells. Note: nearly all actives have a fitted effect of over 50% in size.
Conditions: MCF 10A DNA re-replication, Hoechst nuclear intensity, 48 h; series mostly up to 46.1 µM
Potency is the fitted concentration of half-maximal effect.

| SMILES | Potency |
| --- | --- |
| CCOC(=O)C1=CN(Cc2ccc(Br)cc2)S(=O)(=O)N(C)C1C (stereo not given) | inactive |
| COc1cc(OC)cc(C(=O)N[C@H](C(=O)NNC(=O)c2ccc(Br)cc2)C(C)C)c1 | inactive |
| O=C(O)CSCC(=O)Nc1cccc(C(F)(F)F)c1 | inactive |
| O=C(CN1CCN(c2nc(-c3ccccc3)cs2)CC1)NCc1ccc2c(c1)OCO2 | 11.6 µM (active) |
| CCCSc1ccc([C@H]2N[C@@](Cc3ccccc3)(C(=O)OC)[C@H]3C(=O)N(C)C(=O)[C@@H]23)cc1 | inactive |
| COc1ccccc1N(CC(=O)Nc1c(C)n(C)n(-c2ccccc2)c1=O)S(=O)(=O)c1ccccc1 | inactive |
| CN(C)S(=O)(=O)c1ccc(C(=O)NCC2(N3CCOCC3)CCCCC2)cc1 | inactive |
| COc1ccc(C(=O)Nc2cccc(S(C)(=O)=O)c2)cc1 | inactive |
| CCOC(=O)c1sc(=S)n2c1[nH]c(=O)c1ccc(C(=O)OC)cc12 | inactive |
| N/C(=N\OC(=O)N1c2ccccc2Sc2ccccc21)c1ccc(Br)cc1 | 5.17 µM (active) |
| O=c1c2cc(Br)ccc2nc(-c2cccc(Cl)c2)n1O | 2.91 µM (active) |
| Cc1ccc(OC(=O)c2cc3ccccc3o2)cc1 | inactive |
| COc1cc(C(=O)NCC(=O)N2CC=C(c3ccccc3)CC2)cc(OC)c1OC | inactive |
| COc1ccccc1CNC(=O)c1ccc(Cl)c(S(=O)(=O)N2CCCC2)c1 | inactive |
| CCOc1cc(NS(=O)(=O)c2ccc(OC)cc2)c(OCC)cc1NC(C)=O | inactive |
| COc1cc(OC)c(S(=O)(=O)Nc2ccccc2C(=O)O)cc1S(=O)(=O)Nc1ccccc1C(=O)O | inactive |
| O=C(/C=C/c1ccccc1[N+](=O)[O-])OC1CCCCC1=O (stereo not given) | inactive |
| O=C(NN=Cc1ccc(N2CCOCC2)cc1)c1cc2ccccc2cc1O | inactive |
| O=C(CSC(=S)N1CCOCC1)c1cc(Br)cc(Br)c1O | inactive |
| Cc1ccc(/C=N/NC(=O)c2sccc2OCc2ccc(F)cc2)cc1 | 6.51 µM (active) |
| C/C(=N\NC(=O)c1cccnc1)c1ccc(-c2ccccc2)cc1 | inactive |
| N#Cc1ccc(CN2CCN(CC(=O)Nc3ccccc3C(=O)NC3CC3)CC2)cc1 | inactive |
| O=c1[nH]c2c(c(=O)n1-c1ccccc1)CCO2 | inactive |
| C=CCSc1nsc(NC(=O)Nc2cccc(C(C)=O)c2)n1 | inactive |

| SMILES | Potency |
| --- | --- |
| Cc1cc(C)nc(SCC(=O)c2ccc(Cl)cc2)n1 | inactive |
| COc1ccc(CCNC(=O)CCn2c(=O)c3ccccc3n(CC(=O)NCC3CCCO3)c2=O)cc1OC (stereo not given) | inactive |
| Cc1cc(C)c2c3c(sc2n1)C(c1ccccc1)C(C#N)=C(N)O3 (stereo not given) | 2.82 µM (active) |
| COc1cc(OC)c(C(=O)NNC(=O)c2ccccc2-n2cccc2)cc1OC | inactive |
| CC1(C)Cc2c(cnn2-c2cccc(F)c2)C(NC(=O)c2cc[n+]([O-])cc2)C1 (stereo not given) | inactive |
| O=S(=O)(c1ccc(F)cc1)N1CCN(Cc2ccccc2C(F)(F)F)CC1 | inactive |
| COc1ccc(Br)cc1CN(C)C(=O)C1CC(=O)N(C2CCCC2)C1 (stereo not given) | inactive |
| O=C(Nc1ccc2c(c1)OCO2)C1CC1(Cl)Cl (stereo not given) | inactive |
| CC1CCN(C(=S)c2cccc(O)c2)CC1 | 1.46 µM (active) |
| COc1cc(OC)cc(C(=O)NNC(=O)Cc2cccs2)c1 | inactive |
| COC(=O)C1=C(C)OC(N)=C(C#N)C1c1cc(OC)ccc1OC (stereo not given) | inactive |
| Cc1ccc(S(=O)(=O)N2CCC(C(=O)N3CCCCCCC3)CC2)cc1 | inactive |
| CCC(=O)c1cc(F)ccc1OCC(=O)Nc1ccc2c(c1)OCCO2 | inactive |
| COc1ccc2nc(SCC(=O)Nc3c(C)cc(C)cc3C)[nH]c2c1 | inactive |
| Cc1ccc(CN2C(=O)N/C(=C/c3cc(C)n(-c4ccccn4)c3C)C2=O)cc1 | inactive |
| CS(=O)(=O)c1ccc(Cl)c(NC(=O)Nc2ccccc2)c1 | inactive |
| CCN(CC)C(=O)[C@H]1CC(CC(=O)NCc2ccco2)C(=O)N2CCc3c([nH]c4ccccc34)[C@]12C (stereo not given in full) | inactive |
| Cc1ccccc1NC(=O)CNc1ccccc1N1CCCCC1 | inactive |
| CSc1ccc(S(=O)(=O)NCC(=O)OCC(=O)NC2(C#N)CCCCC2)cc1[N+](=O)[O-] | inactive |
| Cc1cccc(N(CC(=O)Nc2ccc(-c3nc4ccc(C)cc4s3)cc2)S(C)(=O)=O)c1 | 14.6 µM (active) |
| CCC1=Nc2cc(C(=O)NCCN3CCCC3)ccc2Sc2ccc(C)cc21 | inactive |
| O=C(OCCOc1ccccc1F)c1cc(S(=O)(=O)N2CCOCC2)ccc1F | inactive |
| CCCCN(CC(=O)Nc1cccc(S(=O)(=O)N2CCCC2)c1)Cc1nc2ccccc2c(=O)[nH]1 | inactive |
| CCS(=O)(=O)Nc1cccc(-c2cc(-c3ccccc3)c3cc(C)ccc3n2)c1 | 14.6 µM (active) |

| SMILES | Potency |
| --- | --- |
| CC(=O)Nc1ccc(N2CCOCC2)c(C(=O)Nc2cccc(C)c2)c1 | inactive |
| COc1ccccc1NC(=O)COC(=O)CNC(=O)C1CCCCC1 | inactive |
| CC1CCN(C(=O)c2cc3nc(C4CC4)cc(C(F)(F)F)n3n2)CC1 | inactive |
| O=C1c2ccccc2C2=Nc3ccccc3SC(c3ccccc3F)C12 (stereo not given) | 6.51 µM (active) |
| Nc1nonc1-n1nnc(C(=O)N/N=C/c2ccccc2O)c1CN1CCCC1 | inactive |
| O=C(N/N=C/c1ccc([N+](=O)[O-])o1)c1cccc(S(=O)(=O)N2CCOCC2)c1 | inactive |
| CCN(/N=C/c1ccccc1)c1cc(=O)n(C)c(=O)[nH]1 | inactive |
| O=C(OCC(=O)N1CCCCCC1)c1ccc(Cl)nc1 | inactive |
| O=C(CC(Cc1ccccc1)C(=O)O)NCCc1ccc2c(c1)OCO2 (stereo not given) | inactive |
| O=C(O)/C=C/c1cn(-c2ccccc2)nc1-c1cccs1 | inactive |
| O=C1c2ccccc2[C@@H]2C[C@@H](O)[C@H](Nc3ccccc3Cl)CCN12 | inactive |
| COCCNC(=O)c1ccc2nc(Cc3ccc(OC)c(OC)c3)oc2c1 | 3.26 µM (active) |
| O=C(Nc1ccccc1N1CCCCC1)c1ccc2nccnc2c1 | 20.6 µM (active) |
| Cc1cccc(NC(=O)c2cccc(C(F)(F)F)c2)c1 | inactive |
| C=CC(=O)Nc1ccc(Nc2ccnc(Nc3ccc(N4CCN(C)CC4)cc3)n2)cc1 | 20.6 µM (active) |
| Cc1ccnc(NC(=O)c2ccco2)n1 | inactive |
| O=C(Cn1cnc2c(OCc3ccccc3)ncnc21)NCc1nc2ccccc2[nH]1 | inactive |
| O=c1c2ccccc2ccc2ccc(P(=O)(O)O)cc12 | inactive |
| CCN([C@H](CO)C(C)C)S(=O)(=O)c1ccccc1Br | inactive |
| C[C@H](CO)N1C[C@H](C)[C@H](CN(C)C(=O)Nc2ccc(C(F)(F)F)cc2)Oc2c(NC(=O)c3ccncc3)cccc2C1=O | inactive |
| C=CC[C@@H](CC(=O)N[C@@H](CO)Cc1ccccc1)C(=O)N[C@H](COC(=O)[C@H](CC=C)CC(=O)OC(C)(C)C)Cc1ccccc1 | inactive |
| O=C(Nc1ccccc1-c1ccccc1)c1ccccc1[N+](=O)[O-] | inactive |
| O=C(Nc1ccc2oc(-c3ccc4ccccc4c3)nc2c1)c1cccs1 | 5.17 µM (active) |
| O=C(CS(=O)(=O)c1cn(Cc2cccc(F)c2)c2ccccc12)N1CCCCC1 | inactive |

| SMILES | Potency |
| --- | --- |
| COc1ccc(CC(=O)NCC(=O)N/N=C/c2cc(Br)ccc2OC)cc1 | inactive |
| Cc1ccccc1-c1cc(C(=O)NCC2CC2)n(CC2CC(c3cccnc3)=NO2)n1 (stereo not given) | inactive |
| O=C(NCCSCc1ccccc1)c1ccc(Cl)c(S(=O)(=O)N2CCOCC2)c1 | inactive |
| N=C1C(c2nc3ccccc3s2)=C(O)CN1NC(=O)c1ccc([N+](=O)[O-])cc1 | 3.66 µM (active) |
| O=C(COc1cccc(-n2cnnn2)c1)NCCC1=CCCCC1 | inactive |
| COc1ccc(C2(c3ccc(OC)cc3)NC(=O)N(CC(=O)Nc3cc(C)on3)C2=O)cc1 | inactive |
| CCC1(C)Cc2c(sc3[nH]c(=S)n(Cc4ccccc4)c(=O)c23)CO1 (stereo not given) | 13 µM (active) |
| COC(=O)c1sc(NC(=O)COC(=O)C2CCC2)c(C(=O)OC)c1C | inactive |
| Cc1ccc(S(=O)(=O)Cc2cc(-c3ccc(Cl)cc3)no2)cc1 | inactive |
| CCCC(CNC(=O)COC(=O)C1=NNC(=O)CC1)c1ccc(Cl)cc1Cl (stereo not given) | inactive |
| Cc1cc(N2CCN(c3ccccc3)CC2)nc(N2CCOCC2)n1 | inactive |
| Nc1ccccc1SCc1cc([N+](=O)[O-])cc2c1OCOC2 | inactive |
| CNc1nc(=O)n(C2CCCO2)cc1C (stereo not given) | inactive |
| O=C(COC(=O)c1cc(S(=O)(=O)N2CCOCC2)ccc1Cl)NCCc1ccccc1 | inactive |
| Cc1c(Cl)cnc(NC(=O)COC(=O)C2CCCC2)c1Cl | inactive |
| CCOc1ccccc1Nc1nnc(SCc2ccc(C(=O)OC)o2)s1 | 18.4 µM (active) |
| COCC(=O)N(C)[C@H]1C[C@H]2c3cc(Oc4ccccc4C)ccc3CCN2C(=O)[C@H]1[C@H](C)O | inactive |
| Cc1cc(C)c(C#N)c(SCc2[nH]nc3c2C(c2ccccc2)C(C#N)=C(N)O3)n1 (stereo not given) | inactive |
| c1ccc(-c2ccc(OCCN3CCOCC3)cc2)cc1 | inactive |
| CC[C@]12c3[nH]c4ccc(OC)cc4c3CCN1C(=O)C(CC(=O)NCc1ccco1)C[C@@H]2C(=O)N1CCN(C(=O)C2CC2)CC1 (stereo not given in full) | inactive |
| Cc1cccc(NC(=O)c2ccc([N+](=O)[O-])o2)c1 | 2.91 µM (active) |
| COc1ccccc1C1C2=C(COC2=O)Nc2cc3c(cc21)OCO3 (stereo not given) | inactive |
| Cc1cc(NC(C)C)n2c(nc3ccccc32)c1C#N | inactive |
